Reference: PubChem BioAssay (Tox21)
Inconclusive results are not listed. Where a call stands in place of a potency, no number is given. Activity calls are given as the source filed them. Unless noted, calls follow the shape of the dose curve; as a rule, active = well fitted cell-killing curve with a large enough effect in the repeat runs; inconclusive = weak or mixed curves, or effect the other way; inactive = no such curve, though single readings can be large or run the other way.

Test: qHTS assay for small molecule activators of the heat shock response signaling pathway - cell viability counter screen (AID 743209); also: nearly all actives have a fitted effect of over 50% in size
Conditions: HSE-bla HeLa viability, CellTiter-Glo luminescence, 5 h; series mostly up to 62.6 µM
Summary of the method: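 First, HSE-bla HeLa cells were seeded at 1500 cells/well and kept overnight at 37 C. Next, compounds were pinned in and incubated 5 h. After the FRET substrate step, CellTiter-Glo was added and luminescence read 30 min later.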
In the case of CN1CCN(C(=O)O[C@H]2c3nccnc3C(=O)N2c2ccc(Cl)cn2)CC1, the Potency is reported as “inactive”. For CC(COc1ccc(Oc2ccccc2)cc1)Oc1ccccn1 (centres undefined), the Potency was “inactive”. For CCN(Cc1ccc(Cl)nc1)/C(=C/[N+](=O)[O-])NC, the Potency was “inactive”. For CCCSP(=S)(OCC)Oc1ccc(Cl)cc1Cl (centres undefined), the Potency was “inactive”. In the case of CC1CCCCC1NC(=O)Nc1ccccc1 (centres undefined), the Potency is reported as “inactive”. In the case of Cc1nnc2n1-c1sc(CCC(=O)N3CCOCC3)cc1C(c1ccccc1Cl)=NC2, the Potency is reported as “inactive”. In the case of CC(CCc1ccccc1)NC(C)C(O)c1ccc(O)cc1 (centres undefined), the Potency is reported as “inactive”. For Cc1cccc(C#N)c1, the Potency was “inactive”. In the case of ClC(Cl)Br, the Potency is reported as “inactive”. In the case of c1cc2c(c(N3CCNCC3)c1)OCCO2, the Potency is reported as “inactive”. With CN1C(=S)CN=C(c2ccccc2)c2cc(Cl)ccc21 the Potency was “inactive”. For CC1(C)C(=O)NC(=O)NC1=O, the Potency was “inactive”. For CS(=O)(=O)c1cc(C(F)(F)F)ccc1C(=O)c1cnoc1C1CC1, the Potency was “inactive”.

Test: qHTS assay for small molecule activators of the heat shock response signaling pathway (AID 743210; active = well fitted activation curve with a large enough effect in the signal ratio in the repeat runs, with a control signal flat, not every such curve was filed as active; the % refers to the signal ratio;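 also: HeLa cells with beta-lactamase reporter driven by heat shock elements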)
Conditions: HeLa HSE-bla reporter, beta-lactamase ratio, 5 h; series mostly up to 62.6 µM
Summary of the method: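 Quantitative high-throughput format using an engineered HeLa line in which heat shock response elements drive beta-lactamase; after 5 h with compound, cells received a B/G FRET substrate and fluorescence was read.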
With O=[N+]([O-])c1ccc(CBr)cc1 the outcome was “inactive”. For CC(Cl)(Cl)[N+](=O)[O-], the outcome was “inactive”. In the case of CC(C)CP(=S)(S)CC(C)C, the outcome is reported as “inactive”. With COC(=O)c1c(C(F)F)nc(C(F)(F)F)c(C2=NCCS2)c1CC(C)C the outcome was “inactive”. In the case of CCS(=O)(=O)C(C)(C)S(=O)(=O)CC, the outcome is reported as “inactive”. In the case of O=C1c2ccccc2C(=O)c2ccccc21, the outcome is reported as “inactive”. With CCCCc1c(C)nc(NCC)[nH]c1=O the outcome was “inactive”. For CCOP(=S)(OCC)Oc1nc(Cl)n(C(C)C)n1, the outcome was “inactive”. In the case of CCC1(c2ccccc2)C(=O)NC(=O)NC1=O, the outcome is reported as “inactive”. With Nc1cc2c3c(c1)C(c1ccccc1)=N[C@@H](NC(=O)c1cccnc1)C(=O)N3CC2 the outcome was “inactive”. For CC(C1CC1)C(O)(Cn1cncn1)c1ccc(Cl)cc1 (centres undefined), the outcome was “inactive”. For C1CCC(C2CCCCC2)CC1, the outcome was “inactive”. For C#CCN1C(=O)COc2cc(F)c(N3C(=O)C4=C(CCCC4)C3=O)cc21, the outcome was “inactive”. For CCC(C)(C)c1cc(-n2nc3ccccc3n2)c(O)c(C(C)(C)CC)c1, the outcome was “inactive”. In the case of [Cl][Sn]([Cl])([Cl])[Cl], the outcome is reported as “inactive”. For CSc1nc(N=[N+]=[N-])nc(NC(C)C)n1, the outcome was “inactive”. With CCCSC(=O)Cl the outcome was “inactive”. In the case of COC(=O)C(C)Oc1ccc(Oc2ccc(Cl)cc2Cl)cc1 (centres undefined), the outcome is reported as “inactive”. In the case of CCOC(=O)CP(=O)(OCC)OCC, the outcome is reported as “inactive”. For CN1CCN(C(=O)O[C@H]2c3nccnc3C(=O)N2c2ccc(Cl)cn2)CC1, the outcome was “inactive”. In the case of CCN(Cc1ccc(Cl)nc1)/C(=C/[N+](=O)[O-])NC, the outcome is reported as “inactive”. For CC1CCCCC1NC(=O)Nc1ccccc1 (centres undefined), the outcome was “inactive”. With NC(=O)c1cc([N+](=O)[O-])cc([N+](=O)[O-])c1 the outcome was “inactive”. With Cc1nnc2n1-c1sc(CCC(=O)N3CCOCC3)cc1C(c1ccccc1Cl)=NC2 the outcome was “inactive”. With CC(CCc1ccccc1)NC(C)C(O)c1ccc(O)cc1 (centres undefined) the outcome was “inactive”. For Cc1cccc(C#N)c1, the outcome was “inactive”. In the case of ClC(Cl)Br, the outcome is reported as “inactive”. For c1cc2c(c(N3CCNCC3)c1)OCCO2, the outcome was “inactive”. For CN1C(=S)CN=C(c2ccccc2)c2cc(Cl)ccc21, the outcome was “inactive”. In the case of CC1(C)C(=O)NC(=O)NC1=O, the outcome is reported as “inactive”. For CS(=O)(=O)c1cc(C(F)(F)F)ccc1C(=O)c1cnoc1C1CC1, the outcome was “inactive”.
